“And” between values parts separate entries of the source, which are not always exact repeats. Identical values can stand only once. Among all 300,000 compounds or so, about 520 (0.17%) were called active. Shown is part of a subset that was picked to be rich in actives. A number with no mark means an inactive call. Rule as the data show it: active = inhibition above about 50%; inconclusive = no clear call, values can overlap the other calls; inactive = below that.

The experiment in a line: PubChem AID 1554. As to conditions: BJeLR (HRASV12) viability, CellTiter-Glo ATP luminescence, 48 h; active compounds read high; concentration not given here. (ATP-based viability assays read luminescence as a measure of living cells.)
`COc1ccc(C(C(O)C(=O)c2c[nH]c3ccccc23)N2CCN(c3ccccc3)CC2)cc1` (stereo unspecified): the inhibition was 0.745%.
As for `Cc1[nH]c2ccccc2c1-c1ccc(Cl)nn1`, the figure is 7.01%; as for `CCC(=C/c1sc2ccc3ccccc3c2[n+]1C)/C=C1\Sc2ccc3ccccc3c2N1C`, 60.9% (active); as for `CN1CCN(c2ccc(NC(=O)c3ccccc3)cc2)CC1`, -5.43%.
As for `CCCCOc1ccc(C(=O)NN2CCN(C)CC2)cc1`, the inhibition was 1.04%.
Turning to `Cc1nnc(SCC(=O)N2c3ccccc3C(C)(c3ccc(Cl)cc3)CC2(C)C)s1` (stereo unspecified), the inhibition is 13.1%.
Take `COc1ccc(C2=NS(=O)(=O)N(C)C(C(=O)N3CCCCC3)=C2)cc1`: the inhibition was -1.58%.
As for `O=C(N/N=C/c1ccc([N+](=O)[O-])o1)c1cn(-c2ccccc2)nc1-c1ccc(F)cc1`, the figure is -4.37%; as for `CCc1ccc(-c2nn(-c3ccccc3)cc2CSC(=N)N)cc1`, 103% (active).
As for `CCOC(=O)C1=C(c2ccc(OC)cc2)C(=O)c2ccccc2C1=O`, the figure is 110% (active).
Then `O=C1CC(N2CCN(C(c3ccccc3)c3ccccc3)CC2)C(=O)N1` (stereo unspecified), with -3.58%; and `COc1cccc(C(=O)Nc2ccc(N3CCN(C(=O)c4ccco4)CC3)cc2)c1`, with 11.7%; and `COc1cc(NS(=O)(=O)c2ccc(NC(=S)NC(=O)c3ccc(Br)cc3)cc2)ncn1`, with -4.7%.
On to `CC(C)CNC(=S)NC(=O)c1ccc(Cl)cc1`, for which the inhibition is -11.5%.
On to `CC1(C)CC(=O)C(C=NCCN2CCN(C(=S)Nc3cccc(Cl)c3)CC2)=C(O)C1`, for which the inhibition was 8.42%.
As for `CCCCCC(O)(CCN1CCCCC1)c1ccccc1` (stereo unspecified), the figure is -2.94%; as for `Cc1ccc(-c2nn(-c3ccccc3)cc2CN(Cc2ccccc2)C(=O)CCC(=O)O)o1`, -0.0578%.
As for `O=C(NNC(=O)c1ccccc1[N+](=O)[O-])Nc1ccccc1C(F)(F)F`, the figure is 1.35%; as for `CC(=O)c1ccc(Oc2cc(C)nc(-n3nc(C)cc3C)n2)cc1`, 50.8% (active).
Then `CCOc1ccc(C(CC(=O)O)NC(=O)C23CC4CC(CC(C4)C2)C3)cc1OC` (stereo unspecified), with 8.09%; and `CC[C@H]1CC2CN3CCc4c([nH]c5ccccc45)C(C(=O)OC)(C2)C13` (stereo partly specified), with 2.65%; and `COc1cccc(-c2cc(C(=O)N3CCN(c4ccccc4OC)CC3)no2)c1`, with -5.2%.
In the case of `O=C(Oc1ccc(-c2nc(-c3ccccn3)no2)cc1)c1ccccc1`, the inhibition is 61.8% (active).
Then `COc1cc(NC(=O)CSC(=S)N2CCCC2)c(OC)cc1Cl`, with -1.51%.
`COC(=O)[C@H]1[C@H]2C[C@H]3c4[nH]c5ccccc5c4CCN3C[C@@H]2CC[C@@H]1O`: the inhibition was -6.61% and 2.06%.
Then `COCCNC(=S)N1CCN(C)CC1`, with 6.68%.

What is called inhibition is the drop in the measured response relative to a control, in per cent.

The values above are taken from PubChem BioAssay AID1554 (Broad Institute, 2009).
